Data from PubChem BioAssay AID602350 (Broad Institute, 2012).
Results with a measured potency or affinity are listed apart. The source made the active and inactive calls.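 The calls were made as follows: active = absorbance falls by 30% or more versus neutral controls, with a potency fitted within twice the top valid dose; inconclusive = no clear call, values can overlap the other calls; inactive = change opposite to expected direction, plus the rest.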

Target: Protein disulfide-isomerase (Homo sapiens) (UniProt P07237)
Sequence (P07237 whole entry, looked up): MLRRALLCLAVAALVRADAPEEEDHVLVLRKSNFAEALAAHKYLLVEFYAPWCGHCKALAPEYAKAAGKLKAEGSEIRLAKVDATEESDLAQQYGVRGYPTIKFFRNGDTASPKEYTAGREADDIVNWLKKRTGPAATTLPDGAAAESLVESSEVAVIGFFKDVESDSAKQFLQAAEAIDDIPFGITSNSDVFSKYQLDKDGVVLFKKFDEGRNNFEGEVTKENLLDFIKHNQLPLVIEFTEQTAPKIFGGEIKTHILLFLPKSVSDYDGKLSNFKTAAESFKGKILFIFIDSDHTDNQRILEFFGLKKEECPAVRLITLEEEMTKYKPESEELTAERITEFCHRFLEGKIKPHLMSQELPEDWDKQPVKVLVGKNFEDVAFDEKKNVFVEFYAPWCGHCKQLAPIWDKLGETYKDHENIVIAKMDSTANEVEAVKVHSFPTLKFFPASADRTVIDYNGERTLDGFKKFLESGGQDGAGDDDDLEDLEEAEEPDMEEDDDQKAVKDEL
Experiment: inhibition of PDI-driven insulin aggregation – biochemical, turbidity, absorbance, cherry-picked samples, dose response (AID 602350)
Conditions: recombinant PDI insulin aggregation, absorbance 650 nm, 90 min; series mostly up to 19.5 µM

outcome, inactive:
COc1ccc(C(=O)c2c(C)c3cc(C)ccc3n2CC(O)CN2CCOCC2)cc1 (configuration not stated), CN(C)S(=O)(=O)c1ccc(C(=O)Nc2ccc3nc(N4CCOCC4)sc3c2)cc1, CC(=O)NC1(c2nnnn2CCOC(=O)Nc2ccc(Cl)cc2)CCCCC1, C[C@]12CC[C@H]3C(=CCc4cc(O)ccc43)[C@@H]1CCC2=O, O=c1cc(CSc2nnnn2-c2ccc(O)cc2)nc2sccn12, O=C1CCC(=O)N1CCc1c[nH]c2ccccc12, O=C(Nc1cccc(S(=O)(=O)Nc2ccc(SC(F)F)cc2)c1)C1CCC1, CCN(CC(=O)Nc1ccc2c(c1)OCCO2)C(=O)CC1CCCC1, CCC(=O)Nc1ccc(-c2cc3ccccc3oc2=O)cc1, CCOC(=O)c1c(CN2CCOCC2)n(-c2ccccc2)c2cc(Br)c(O)cc12, C[C@H]1CN([C@@H](C)CO)C(=O)Cc2cc(NC(=O)Nc3ccccc3)ccc2O[C@H]1CN(C)Cc1ccccc1, FC(F)(F)c1cccc(NC(=S)NCc2ccccn2)c1, COc1ccc(CCNC(=O)c2cc(S(=O)(=O)N(C)C)ccc2N2CCCC2)cc1, Cc1cc2c3c(c1)C1(C(=O)N3C(C)(C)CC2C)C(C#N)=C(N)Oc2n[nH]c(C)c21 (configuration not stated), O=C1NC(Cc2ccc(O)cc2)c2nc3cc(Cl)ccc3c(=O)n2-c2ncccc21 (configuration not stated), Cc1nn(CC(=O)NCC2CCCO2)c(C)c1[N+](=O)[O-] (configuration not stated), Cc1ccc(C(=O)NCCN2C3=NC[C@H](Cc4ccc(O)cc4)N3C[C@H]2Cc2ccc(O)cc2)cc1Br
